{
  "source": "PubChem BioAssay (EPA / NIEHS)",
  "note": "“And” between values parts separate entries of the source, which are not always exact repeats. Identical values can stand only once. The source made the active and inactive calls. The calls were made as follows: active = hit-call score of the fitted dose curve at least 0.9, where 1 is the maximum; inactive = score below 0.9.",
  "data": [
    {"biological_target": "Cytochrome P450 2C18 (Homo sapiens) (UniProt P33260)", "sequence (P33260 whole entry, looked up)": "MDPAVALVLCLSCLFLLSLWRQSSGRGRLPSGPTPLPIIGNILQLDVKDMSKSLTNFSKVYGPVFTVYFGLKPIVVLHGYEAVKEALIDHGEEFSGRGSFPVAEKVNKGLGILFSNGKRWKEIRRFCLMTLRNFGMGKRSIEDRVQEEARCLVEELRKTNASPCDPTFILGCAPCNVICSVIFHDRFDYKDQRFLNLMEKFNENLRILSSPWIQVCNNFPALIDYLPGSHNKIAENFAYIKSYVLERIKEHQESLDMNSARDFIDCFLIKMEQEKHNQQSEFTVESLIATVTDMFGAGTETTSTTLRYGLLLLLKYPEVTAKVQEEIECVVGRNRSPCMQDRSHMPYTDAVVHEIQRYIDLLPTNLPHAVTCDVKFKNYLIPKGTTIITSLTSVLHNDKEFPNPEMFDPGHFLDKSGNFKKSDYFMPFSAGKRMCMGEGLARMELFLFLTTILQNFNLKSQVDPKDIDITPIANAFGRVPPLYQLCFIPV", "assay": "NVS_ADME_hCYP2C18: NovaScreen (NVS) CYP450-related Enzyme Activity (ADME) Assay for human CYP2C18 (AID 2283103)", "procedure": "NVS_ADME_hCYP2C18 is a biochemical, single-readout assay that uses extracted gene-proteins in a cell-free assay. Measurements were taken 0.5 hour after chemical dosing in a 96-well plate.NVS_ADME_hCYP2C18 is one of one assay component(s) measured or calculated from the NVS_ADME_hCYP2C18 assay. It is designed to make measurements of enzyme activity, a form of enzyme reporter, as detected with fluorescence intensity signals by Fluorescence technology.Data from the assay component NVS_ADME_hCYP2C18 was analyzed into 1 assay endpoint. This assay endpoint, NVS_ADME_hCYP2C18, was analyzed in the positive analysis fitting direction relative to Acetonitrile as the negative control and baseline of activity. Using a type of enzyme reporter, loss-of-signal activity can be used to understand changes in the enzymatic activity as they relate to the gene CYP2C18. Furthermore, this assay endpoint can be referred to as a primary readout, because this assay has produced multiple assay endpoints where this one serves a enzymatic activity function. To generalize the intended target to other relatable targets, this assay endpoint is annotated to the cyp intended target family, where the subfamily is xenobiotic metabolism.\nBinding assays used specific radioligands (tritiated, iodinated) with non-radioactive competitive displacement ligands in agonist or antagonist protocols (as indicated) and various reference compounds and inhibitors to titrate specific binding to receptors and transporters. Most enzyme assays (CYPs, kinases, phosphatases, proteases, HDACs) used recombinant protein and specific substrates (fluorescence mostly, some colorimetric and radioactive) and inhibitors, followed by a biochemical separation of substrate and product. All assays for the biochemical HTS were initially run in duplicate at a single concentration (10 uM for CYP450 assays and 25 uM for all others). Assay-chemical combinations meeting a pre-defined threshold (e.g., 30% inhibition and other criteria defined below) were then run in singleton concentration-response format with maximum concentration of 20 uM for CYPs and 50 uM for all others. Each assay was run with positive and negative controls, and concurrent controls on every plate. The follow-up (secondary) screen tested active chemical-pairs in concentration series, as well as a few additional assays not tested in the primary screen, some selected negative inactives, and several cases re-run in the concentration series for confirmatory purposes.", "values": [
      {"smiles": "COc1ccc(C(c2ccc(OC)cc2)C(Cl)(Cl)Cl)cc1", "AC50": "4.6 µM (active)"},
      {"smiles": "CC1COC(Cn2cncn2)(c2ccc(Oc3ccc(Cl)cc3)cc2Cl)O1", "note": "(stereo not drawn)", "AC50": "1.07 µM (active)"},
      {"smiles": "N#CC(CCc1ccc(Cl)cc1)(Cn1cncn1)c1ccccc1", "note": "(stereo not drawn)", "AC50": "0.428 µM (active)"},
      {"smiles": "CCCN(CCC)c1c([N+](=O)[O-])cc(S(N)(=O)=O)cc1[N+](=O)[O-]", "AC50": "2.71 µM (active)"},
      {"smiles": "CCCCC(CC)COC(=O)c1ccccc1C(=O)OCC(CC)CCCC", "note": "(stereo not drawn)", "outcome": "inactive"},
      {"smiles": "CCOC(=O)CC(SP(=S)(OC)OC)C(=O)OCC", "note": "(stereo not drawn)", "AC50": "0.459 µM (active)"},
      {"smiles": "CCCC1COC(Cn2cncn2)(c2ccc(Cl)cc2Cl)O1", "note": "(stereo not drawn)", "AC50": "2.15 µM (active)"},
      {"smiles": "C#CCOS(=O)OC1CCCCC1Oc1ccc(C(C)(C)C)cc1", "note": "(stereo not drawn)", "AC50": "10 µM (active)"},
      {"smiles": "CO/C=C(/C(=O)OC)c1ccccc1Oc1cc(Oc2ccccc2C#N)ncn1", "AC50": "5.5 µM (active)"},
      {"smiles": "OC(c1ccc(Cl)cc1)(c1cncnc1)c1ccccc1Cl", "note": "(stereo not drawn)", "AC50": "6.02 µM (active)"},
      {"smiles": "CCOP(=S)(OCC)SCn1c(=O)oc2cc(Cl)ccc21", "AC50": "1.46 µM (active)"},
      {"smiles": "COP(=S)(OC)Oc1nc(Cl)c(Cl)cc1Cl", "outcome": "inactive"},
      {"smiles": "Cc1ccc(-c2c(Cl)nc(C#N)n2S(=O)(=O)N(C)C)cc1", "AC50": "10 µM (active)"},
      {"smiles": "CN(C)C(=S)SSC(=S)N(C)C", "AC50": "2.26 µM (active)"},
      {"smiles": "CCCCNC(=O)OCC#CI", "AC50": "2.41 µM (active) and 4.8 µM (active)"},
      {"smiles": "CCOC(=O)C(Cl)Cc1cc(-n2nc(C)n(C(F)F)c2=O)c(F)cc1Cl", "note": "(stereo not drawn)", "outcome": "inactive"},
      {"smiles": "COC(=O)N(OC)c1ccccc1COc1ccn(-c2ccc(Cl)cc2)n1", "AC50": "0.784 µM (active)"},
      {"smiles": "CNC(=S)S", "outcome": "inactive"}
    ]}
  ]
}
